The text below walks through data of PubChem BioAssay (Tox21).

SMILES strings stand for the structures. Unmarked numbers belong to inactive results. Results filed as inconclusive are left out. Calls of active or inactive are those of the source. Unless noted, calls come from the whole dose curve; as a rule, active = well fitted curve in the direction sought with a large enough effect in the repeat runs; inconclusive = weak or mixed curves; inactive = no such curve, though single readings can be large; an effect the other way counts as inactive or inconclusive.

Experiment [1] is described as follows: qHTS assay to test for compound auto fluorescence at 535 nm (green) in HEK293 cells (AID 720680).
A short description of experiment [2]: qHTS assay to test for compound auto fluorescence at 460 nm (blue) in HEK293 cell free culture (AID 720681). A digest of the protocol:
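Blue fluorescence (Ex 405/Em 460 nm, triamterene-equivalent) was read immediately after pin transfer of compound or DMSO into medium (DMEM, 10% FBS) without cells.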
A general note: Quantitative high-throughput screening tests each substance at several concentrations.

Experiment [3] is described as follows: qHTS assay to test for compound auto fluorescence at 535 nm (green) in HEK293 cell free culture (AID 720682). A digest of the protocol: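 Green-channel intensity (Ex/Em 485/535 nm) was recorded from compound-treated wells containing only DMEM with 10% FBS. Fluorescein provided the equivalency standard.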
The nature of experiment [4]: qHTS assay to test for compound auto fluorescence at 590 nm (red) in HEK293 cell free culture (AID 720683). A digest of the protocol: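 Red-channel autofluorescence of compounds in culture medium (DMEM, 10% FBS), no cells, measured at 540/590 nm. Rose Bengal sodium is the reference fluorophore for equivalence.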
Experiment [5] in a line: qHTS assay to test for compound auto fluorescence at 590 nm (red) in HepG2 cell free culture (AID 720684). The method, boiled down: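 Plate contents were MEM with 10% FBS plus test compound or DMSO, no cells. Fluorescence was recorded with 540 nm excitation and 590 nm emission.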
Experiment [6] can be described thus: qHTS assay to test for compound auto fluorescence at 460 nm (blue) in HepG2 cell free culture (AID 720685). A digest of the protocol:
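Compound (23 nL) or DMSO pinned into cell-free MEM with 10% FBS; blue fluorescence read at 405/460 nm excitation/emission, expressed as auto-fluorescence equivalency to triamterene.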

The nature of experiment [7]: qHTS assay to test for compound auto fluorescence at 535 nm (green) in HepG2 cell free culture (AID 720686).
Experiment [8] is described as follows: qHTS assay to test for compound auto fluorescence at 460 nm (blue) in HepG2 cells (AID 720687). The method, boiled down: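 Blue-channel autofluorescence (Ex/Em 405/460 nm, triamterene-equivalent) was measured after 1 hr compound exposure at 37 C, 5% CO2. Cells were HepG2, plated overnight at 37 C in MEM plus 10% FBS.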
For experiment [9], the target named is Glucocorticoid receptor (Homo sapiens) (UniProt P04150). The experiment is described as follows: qHTS assay to identify small molecule agonists of the glucocorticoid receptor (GR) signaling pathway (AID 720691; active = well fitted activation curve with a large enough effect in the signal ratio in the repeat runs, not every such curve was filed as active; the % refers to the signal ratio). A digest of the protocol: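 qHTS in GR-bla HeLa cells: 4 h settling at 37 C/5% CO2, 18 h compound incubation at 37 C, 2 h LiveBLAzer B/G FRET substrate at room temperature, fluorescence intensity measured.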
Chain of Glucocorticoid receptor (Homo sapiens) (P04150 whole entry, looked up): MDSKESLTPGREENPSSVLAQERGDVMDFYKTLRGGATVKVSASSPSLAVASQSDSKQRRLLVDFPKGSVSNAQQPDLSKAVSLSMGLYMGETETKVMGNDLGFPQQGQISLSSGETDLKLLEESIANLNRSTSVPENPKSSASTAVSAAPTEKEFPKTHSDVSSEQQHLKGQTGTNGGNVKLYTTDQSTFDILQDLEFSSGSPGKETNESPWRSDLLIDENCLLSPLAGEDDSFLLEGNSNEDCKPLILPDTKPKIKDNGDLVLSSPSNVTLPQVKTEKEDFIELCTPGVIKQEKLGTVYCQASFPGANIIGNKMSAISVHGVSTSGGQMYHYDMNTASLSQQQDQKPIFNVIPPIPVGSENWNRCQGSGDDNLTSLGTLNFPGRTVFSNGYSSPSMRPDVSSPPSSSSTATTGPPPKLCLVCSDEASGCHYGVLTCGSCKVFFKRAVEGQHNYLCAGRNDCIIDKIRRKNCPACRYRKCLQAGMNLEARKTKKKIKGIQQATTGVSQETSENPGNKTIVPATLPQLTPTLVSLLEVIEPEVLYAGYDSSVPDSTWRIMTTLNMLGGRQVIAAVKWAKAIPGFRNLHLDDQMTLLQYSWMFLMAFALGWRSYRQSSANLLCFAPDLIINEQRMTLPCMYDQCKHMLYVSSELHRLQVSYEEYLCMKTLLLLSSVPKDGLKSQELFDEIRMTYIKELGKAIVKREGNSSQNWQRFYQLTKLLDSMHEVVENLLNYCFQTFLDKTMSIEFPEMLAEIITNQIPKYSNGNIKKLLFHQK

Experiment [10] can be described thus: qHTS assay to identify small molecule antagonists of the glucocorticoid receptor (GR) signaling pathway - cell viability counter screen (AID 720693). Note: nearly all actives have a fitted effect of over 55% in size.
A short description of experiment [11]: qHTS assay for identifying genotoxic compounds that show differential cytotoxicity against isogenic chicken DT40 cell lines with known DNA damage response pathways - Rev3 mutant cell line (AID 743014). Note: nearly all actives have a fitted effect of over 55% in size. Note: potency is the fitted concentration of half-maximal effect.
The nature of experiment [12]: qHTS assay to identify small molecule antagonists of the androgen receptor (AR) signaling pathway - cell viability counter screen (AID 743033; note: nearly all actives have a fitted effect of over 45% in size).
The nature of experiment [13]: qHTS assay to identify small molecule antagonists of the androgen receptor (AR) signaling pathway using the MDA cell line - cell viability counter screen (AID 743041; note: nearly all actives have a fitted effect of over 45% in size). The method, boiled down:
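R1881-driven MDA-kb2 AR-luc cells, 3,000/well, were dosed with library compounds for 16 h; cell health came from CellTiter-Fluor fluorescence in the reporter wells.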

Experiment [14] in a line: qHTS assay for identifying genotoxic compounds that show differential cytotoxicity against isogenic chicken DT40 cell lines with known DNA damage response pathways - wild type cell line (AID 743012). Note: nearly all actives have a fitted effect of over 60% in size. Note: potency is the fitted concentration of half-maximal effect. The method, boiled down:
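First, wild type DT40 cells were plated at 300 per well and equilibrated about 0.5 h at 37 C/5% CO2. Next, compounds in DMSO were added and exposure lasted 40 h. Finally, CellTiter-Glo was added for 30 min at room temperature and luminescence recorded.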

Experiment [15] is described as follows: qHTS assay for identifying genotoxic compounds that show differential cytotoxicity against isogenic chicken DT40 cell lines with known DNA damage response pathways - Rad54/Ku70 mutant cell line (AID 743015). Note: nearly all actives have a fitted effect of over 60% in size. Note: potency is the fitted concentration of half-maximal effect.
Experiment [16] in a line: qHTS assay to identify small molecule antagonists of the thyroid receptor (TR) signaling pathway - cell viability counter screen (AID 743064). Note: nearly all actives have a fitted effect of over 50% in size. The method, boiled down: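 In rat pituitary GH3.TRE-Luc reporter cells co-exposed to compound and 1 nM T3 for 23.5 h, cytotoxicity was assessed with CellTiter-Fluor in the same wells, read by fluorescence.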
Experiment [17] addresses Androgen receptor (Homo sapiens) (UniProt P10275). The experiment is described as follows: qHTS assay to identify small molecule agonists of the androgen receptor (AR) signaling pathway (AID 743036; active = well fitted activation curve with a large enough effect in the signal ratio in the repeat runs, with a control signal flat, not every such curve was filed as active; the % refers to the signal ratio). The method, boiled down:
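Cell-based FRET reporter assay: HEK293 line with a UAS-beta-lactamase construct, compounds added in DMSO, 16 h exposure at 37C, then 2 h substrate step at room temperature and fluorescence intensity read.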

Experiment [18] shares this target. The experiment can be described thus: qHTS assay to identify small molecule agonists of the androgen receptor (AR) signaling pathway using the MDA cell line (AID 743040; note: nearly all actives have a fitted effect of over 20% in size). A digest of the protocol:
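After a 5 h incubation at 37C and 0% CO2, MDA-kb2 reporter cells were dosed with compounds in DMSO and kept 16 h under the same conditions. Luciferase activity was then read as luminescence with ONE-Glo.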

Experiment [19] shares this target. The experiment can be described thus: qHTS assay to identify small molecule antagonists of the androgen receptor (AR) signaling pathway using the MDA cell line (AID 743042; note: nearly all actives have a fitted effect of over 55% in size). The method, boiled down:
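Antagonist mode: compounds plus R1881 agonist added to MDA-kb2 AR-luc cells, incubated 16 h at 37C. Luciferase reporter luminescence quantified, with multiplexed CellTiter-Fluor readout for cell viability.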
% is set by controls: 0 for no effect and ±100 for the full control effect.

Chain of Androgen receptor (Homo sapiens) (P10275 whole entry, looked up): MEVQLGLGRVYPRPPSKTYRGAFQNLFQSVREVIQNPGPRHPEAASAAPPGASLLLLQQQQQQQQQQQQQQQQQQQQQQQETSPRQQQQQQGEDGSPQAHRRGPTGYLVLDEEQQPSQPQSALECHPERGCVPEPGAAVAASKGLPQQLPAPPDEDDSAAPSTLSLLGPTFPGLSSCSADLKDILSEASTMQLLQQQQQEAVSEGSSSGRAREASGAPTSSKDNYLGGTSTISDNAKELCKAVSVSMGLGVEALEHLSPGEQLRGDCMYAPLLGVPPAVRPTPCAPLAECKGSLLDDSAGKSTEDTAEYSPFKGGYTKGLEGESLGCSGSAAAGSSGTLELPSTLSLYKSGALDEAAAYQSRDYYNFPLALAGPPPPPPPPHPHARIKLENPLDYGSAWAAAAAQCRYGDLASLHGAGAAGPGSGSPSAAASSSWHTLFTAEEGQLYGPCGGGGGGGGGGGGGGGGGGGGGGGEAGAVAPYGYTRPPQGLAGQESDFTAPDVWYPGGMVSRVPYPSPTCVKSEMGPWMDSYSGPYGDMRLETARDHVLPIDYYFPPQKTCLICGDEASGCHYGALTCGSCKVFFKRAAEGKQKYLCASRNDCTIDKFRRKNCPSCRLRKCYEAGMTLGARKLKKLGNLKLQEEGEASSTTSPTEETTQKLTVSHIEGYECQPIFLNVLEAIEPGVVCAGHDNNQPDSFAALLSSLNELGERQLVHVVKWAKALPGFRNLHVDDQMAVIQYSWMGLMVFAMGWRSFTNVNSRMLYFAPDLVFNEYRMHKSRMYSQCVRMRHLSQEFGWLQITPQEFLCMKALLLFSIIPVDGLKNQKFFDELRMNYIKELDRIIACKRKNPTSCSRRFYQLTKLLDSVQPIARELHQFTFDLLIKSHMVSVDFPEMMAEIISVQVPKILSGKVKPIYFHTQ

As to `O=C(OCCOCCO)c1ccccc1Nc1cccc(C(F)(F)F)c1`, in experiment [1], the fluorescence, % of fluorescein was -0.0064% [at 18.6 µM]. For the same molecule, the fluorescence, % of fluorescent control in [2] is -0.158% [at 18.6 µM]; in experiment [4], -0.579% [at 18.6 µM]; in experiment [6] it was -0.0111% [at 18.6 µM]; in [8], -0.0068% [at 18.6 µM]. Also, the activity change in experiment [3] is 0.0151% [at 18.6 µM]. Also, the fluorescence, % of Rose Bengal in [5] was -0.0242% [at 18.6 µM]. The fluorescence, % of fluorescein control in experiment [7] is 0.0209% [at 18.6 µM]. Moreover, the Potency result in experiment [9], in experiment [10], in experiment [11], in experiment [12] and in experiment [13] was “inactive” throughout.

Consider `C=CC(=O)NCOCC(C)C`, for which the molecule was classed as inactive in [1], in experiment [3], in experiment [4], in [5] and in experiment [7]. Further, the Potency result in [2], in experiment [6], in [8], in [10], in experiment [14] and in [15] was “inactive” each time. The Potency result in experiment [12], in experiment [13] and in [16] was “inactive” in each case.

Regarding `CN(C)C(=O)Nc1ccc(Oc2ccc(Cl)cc2)cc1`, the molecule was classed as inactive in experiment [1], in experiment [3], in experiment [4], in experiment [5] and in experiment [7]. Besides, the Potency result in experiment [2], in experiment [6], in [8] and in experiment [10] was “inactive” throughout. In addition, the Potency in [14] was 21.7 µM (active); in [11], 24.3 µM (active); in [15] it was 15.4 µM (active).

For the molecule `CCCOC(=O)c1ccc(N)cc1`, the outcome in experiment [1], in [3], in experiment [4], in experiment [5] and in experiment [7] was inactive. For the same molecule, the Potency result in [2], in experiment [6], in experiment [8], in experiment [9], in experiment [14] and in experiment [12] was “inactive” throughout. The Potency entry in experiment [17], in experiment [18], in experiment [13] and in experiment [19] was “inactive” throughout. Also, in experiment [15], the Potency is 23.7 µM (active).

In the case of `C[Si]1(C)O[Si](C)(C)O[Si](C)(C)O1`, the result in experiment [1], in experiment [3], in [4], in experiment [5] and in [7] was inactive. Also, the Potency result in experiment [2], in [6], in experiment [8], in [10], in experiment [14] and in experiment [11] was “inactive” throughout. For the same molecule, the Potency entry in [15], in [12], in experiment [17], in experiment [18], in experiment [19] and in [16] was “inactive” in each case.

As for `CO[C@H]1O[C@H](CO)[C@@H](O)[C@H](O)[C@H]1O`, the molecule was classed as inactive in experiment [1], in experiment [3], in [4], in experiment [5] and in [7]. In addition, the Potency result in experiment [2], in [6], in [8], in experiment [10], in experiment [14] and in [11] was “inactive” each time. Besides, the Potency result in experiment [15], in [12], in experiment [13] and in [16] was “inactive” in each case.

For `CCCc1c(OCCCOc2ccc(OCC(=O)O)cc2)ccc(C(C)=O)c1O`, the call in experiment [1], in experiment [3], in [4], in experiment [5] and in experiment [7] was inactive. Also, the Potency entry in experiment [2], in experiment [6], in [8], in experiment [9], in experiment [10] and in experiment [14] was “inactive” in each case. Besides, the Potency entry in experiment [18], in experiment [13], in experiment [19] and in experiment [16] was “inactive” each time.
